# Screens from PubChem BioAssay.
# A selection: hits, their analogues and other compounds. The true share with any hit is near 0.25%.
# BCR signal inh: qHTS Assay to Find Inhibitors of Chronic Active B-Cell Receptor Signaling | 340,000 compounds, 0.05% hits | Potency, µM (top dose mostly 46.1 µM), for the others: top-dose activity change, negative = inhibition, actives largely listed as inhibitors | ABC-DLBCL IkBa-CBG/CBR reporter, luminescence ratio, 4 h; active = well fitted inhibition curve with a large enough effect in the signal ratio, with a control signal flat, not every such curve was filed as active; inconclusive = small, poorly fitted or top-dose-only effect, or effect the other way, or a change in a side signal; the % refers to the signal ratio;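 also: plate controls were basal doxycycline-induced cells for no effect and cells given 10 µM MG132 for full effect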
#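 TMD8 human ABC-DLBCL cells with doxycycline-inducible IκBα–green luciferase fusion and unfused red luciferase, in 0.5% FBS medium; compounds up to 46 uM, 4 h at 37C. Green/red luminescence ratio, filter-overlap corrected, fitted to concentration-response curves.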
# Tb PFK inh-1: qHTS Assay to Find Inhibitors of T. brucei phosphofructokinase; AID 485367, 2010; T. brucei PFK, ADP-Glo luminescence; 330,000 compounds, 0.17% hits; Potency, µM (doses to about 57.5 µM), without a hit: at the top dose activity, negative = inhibition, most hits filed as inhibitors;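 also: 0% = uninhibited 1x PFK enzyme wells and -100% = no-enzyme wells; nearly all actives have a fitted effect of over 60% in size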
#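 1.25 nM PFK with 0.5 mM F6P and 0.1 mM ATP in 0.1 M TEA pH 8.0, 5 mM MgCl2, incubated 45 min at room temperature; ADP measured by ADP-Glo luminescence; compounds titrated up to 57 uM.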
# Tb PGK inh: qHTS Assay to Find Inhibitors of Phosphoglycerate Kinase; Phosphoglycerate kinase, glycosomal (Trypanosoma brucei brucei), P07378; PGK/GAPDH coupled, Kinase-Glo luminescence, 60 min; Potency, µM (highest dose often 57.5 µM), for the others: at the top dose activity change, negative = inhibition, hits mostly inhibitors; 380,000 compounds, 0.043% hits; also: % is scaled to controls: 0 for no effect and ±100 for the full control effect; nearly all actives have a fitted effect of over 60% in size
#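 Recombinant glycosomal PGK reaction used 1,3-bisphosphoglycerate generated in-well by GAPDH (100nM final) in 100mM TEA pH 7.6, 5mM MgCl2, 0.01% Tween-20. After 60 minutes at room temperature, ATP was read by Kinase-Glo Plus luminescence end-point.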
# ERG Ets-DNA blk: qHTS for Small Molecule Inhibitors of the ERG Ets/DNA interaction | fluorescence polarization, His-ERG Ets domain / labelled DNA | AID 624246, 2012 | Potency, µM (titrated, usually from 76.9 µM), without a hit: at the top dose FP activity, negative = inhibition, most hits filed as inhibitors | 370,000 compounds, 0.028% hits | Transcriptional regulator ERG (Homo sapiens), P11308; active = well fitted inhibition curve with a large enough effect in the polarisation, with a control signal flat; inconclusive = small, poorly fitted or top-dose-only effect, or effect the other way, or a change in a side signal; inactive = no such curve, though single readings can be large or run the other way; the % refers to the polarisation;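 also: polarization taken with two DNA probes labelled with fluorescein and Texas red; % of control where 0% means no effect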
# Target sequence (P11308 whole entry, looked up, the tested form may be a part): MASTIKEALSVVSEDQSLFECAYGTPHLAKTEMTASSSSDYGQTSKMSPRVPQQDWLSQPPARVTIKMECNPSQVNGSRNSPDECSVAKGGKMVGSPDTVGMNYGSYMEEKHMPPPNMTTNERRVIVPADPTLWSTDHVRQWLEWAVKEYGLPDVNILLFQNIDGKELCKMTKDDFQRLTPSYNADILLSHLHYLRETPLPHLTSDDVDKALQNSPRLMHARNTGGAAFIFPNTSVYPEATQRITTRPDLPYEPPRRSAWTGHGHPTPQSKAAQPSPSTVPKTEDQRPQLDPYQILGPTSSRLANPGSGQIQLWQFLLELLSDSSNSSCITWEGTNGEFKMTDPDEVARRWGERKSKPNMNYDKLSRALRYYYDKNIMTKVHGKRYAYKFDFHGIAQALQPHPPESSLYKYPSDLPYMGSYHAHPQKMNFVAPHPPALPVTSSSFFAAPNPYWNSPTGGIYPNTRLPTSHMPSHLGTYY
#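 His-tagged ERG Ets domain (1 uM in the protein solution; 300mM KCl, 50mM Tris-HCl, 1mM EDTA, 1mM DTT, pH 7.5) received compound, then a probe mix of 5 nM fluorescein-DNA and 100nM Texas-615-DNA. Fluorescence polarization was read for both dyes.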
# Pin1 inh: qHTS Assay to Find Inhibitors of Pin1. Pin1 FP peptide displacement, HiFluor488, 10 min. Potency, µM (doses to about 115 µM), without a hit: top-dose activity, negative = inhibition, hits mostly inhibitors. 390,000 compounds, 0.009% hits; active = well fitted inhibition curve with a large enough effect in the polarisation, with a control signal flat, not every such curve was filed as active; inconclusive = small, poorly fitted or top-dose-only effect, or effect the other way, or a change in a side signal; inactive = no such curve, though single readings can be large or run the other way; the % refers to the polarisation; also: % is scaled to controls: 0 for no effect and ±100 for the full control effect
# Target sequence (Q13526 whole entry, looked up): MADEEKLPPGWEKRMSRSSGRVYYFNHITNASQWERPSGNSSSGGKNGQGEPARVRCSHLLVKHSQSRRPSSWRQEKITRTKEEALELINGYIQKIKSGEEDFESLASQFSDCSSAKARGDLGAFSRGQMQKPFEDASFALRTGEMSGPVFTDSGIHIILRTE
# TbPFK ATP: Tb PFK orthogonal confirmatory assay using ATP depletion (Kinase-Glo Plus) as an alternative measure of Tb PFK activity: Hit Validation. Potency, µM (doses to about 57.5 µM), for the others: at the top dose inhibition. shares compounds with Tb PFK inh-1. AID 504636, 2011. 1,100 compounds, 47% hits. Tb PFK enzyme, ATP depletion, Kinase-Glo Plus luminescence; calls by dose curve; also: nearly all actives have a fitted effect of over 60% in size
# Tb PFK inh-2: Inhibitors of T. brucei phosphofructokinase: Hit Validation; 1,100 compounds, 41% hits; Potency, µM (top dose mostly 57.5 µM), inactives show at the highest dose activity change, negative = inhibition, most hits filed as inhibitors; purified T. brucei PFK, ADP-Glo luminescence, 45 min; shares compounds with Tb PFK inh-1;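 also: plate controls were full PFK enzyme control for no effect and no enzyme control for full effect; nearly all actives have a fitted effect of over 60% in size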
# The depositor's hits bear a star; i = inactive; ? = inconclusive; . = not tested or not shown; [ ] = remark or other dose. Unless noted, calls follow the shape of the dose curve; as a rule, active = well fitted curve in the direction sought with a large enough effect; inconclusive = small, poorly fitted or top-dose-only effect, or another doubt; inactive = no such curve, though single readings can be large; an effect the other way counts as inactive or inconclusive. Potency is read from the fitted curve at half-maximal effect.
SMILES,BCR signal inh,Tb PFK inh-1,Tb PGK inh,ERG Ets-DNA blk,Pin1 inh,TbPFK ATP,Tb PFK inh-2
O=C(CCC(=O)N1CCN(c2cccc(Cl)c2)CC1)N1CCN(c2ccccc2)CC1,-14.8%,?,i,6.1%,-3.9%,?,?
Cc1c(Br)c([N+](=O)[O-])nn1CC(=O)Nc1ccc(C(C)C)cc1,-2.3%,?,i,-5.3%,-0.2%,.,.
COc1ccc(CN2C(=O)c3cccnc3C2Nc2cc(Cl)ccc2OC)cc1 (stereo unspecified),0.4%,?,-2.7%,-12.5%,-7.9%,.,.
Cc1ccn(-c2cc(O)c(-n3ccc(C)n3)cc2O)n1,-1.4%,?,5.1%,-2.7%,0.0%,-14.3%,?
Cc1cc(OCC(=O)Nc2ccc(S(=O)(=O)N3CCN(C)CC3)cc2)cc(C)c1Cl,?,6.4%,1.4%,2.5%,45.4%,.,.
O=C(CSc1ccc(F)cc1)Nc1ccc2c(c1)C(=O)NC2=O,4.6%,?,i,-0.6%,-0.6%,?,?
COc1ccc(/C=C2\SC(=S)N(C(Cc3ccccc3)C(=O)O)C2=O)cc1 (stereo unspecified),?,-2.1%,-0.8%,-1.5%,?,.,.
CC(=O)Nc1ccn(C2CC3OCC(NC(=O)C(Cc4ccccc4)NC(=O)OC(C)(C)C)C3O2)c(=O)n1 (stereo unspecified),.,.,.,.,-3.7%,.,.
O=C(O)C(Cc1ccccc1)N1C(=O)/C(=C/C=C/c2ccco2)SC1=S (stereo unspecified),12.9%,?,12.6µM*,106.6%,?,21.3µM*,?
CC1(C)CC(=O)C2=C(C1)OC1=C(C(=O)CC(C)(C)C1)C2c1ccc(O)cc1O,?,?,3.1%,-3.4%,4.4%,1.69µM*,1.35µM*
ON=C1c2ccccc2-c2ccccc21,?,?,i,1.3%,-6.1%,6.6%,5.5%
N#Cc1nc(Nc2cc(Cl)cc(Cl)c2)nc(NC2CCCC2)n1,.,.,.,.,7.6%,.,.
CC(=O)Nc1ccc(NC(=O)Cn2nc([N+](=O)[O-])c(Br)c2C)cc1,-16.6%,12µM*,-4.0%,-2.4%,-2.7%,19µM*,30.1µM*
CCCCC[C@]12Cc3ccccc3C(O1)C1=C(CC(C)(C)CC1=O)O2,0.5%[9.22 µM],1.8%[11.5 µM],.,.,.,.,.
CCOC(=O)c1c(-c2ccc(OC)cc2)csc1/N=C/C1=C(O)CCCC1=O,?,?,2.0%,11.8%,?,-0.1%,-2.0%
Nc1ccc(Br)c2c1C(=O)c1ccccc1C2=O,?,1.5%,-4.9%,-1.5%,?,.,.
Cc1ncc([N+](=O)[O-])n1CC(=O)Nc1ccc(F)c(F)c1,1.7%,?,i,2.5%,6.9%,?,?
CCc1nnc(NC(=O)c2cc(-c3ccc(C)o3)nc3ccccc23)s1,-0.3%,4.78µM*,i,.,4.0%,4.78µM*,6.75µM*
CCc1nnc(NC(=O)c2cc(C)nc3ccccc23)s1,-0.3%,-1.7%,-7.5%,-2.3%,9.4%,.,.
O=C(Cn1cnc([N+](=O)[O-])c1)Nc1ccc(F)c(Cl)c1,?,23.9µM*,4.5%,25.2%,-0.7%,7.57µM*,10.7µM*
O=C(NNc1nc2ccccc2s1)Nc1ccc(Cl)c(Cl)c1,?,?,i,4.1%,12.7%,?,-23.2%
N#Cc1c(N)nc2c(c1N)CC(CCl)O2 (stereo unspecified),0.7%,?,-0.1%,2.9%,-11.3%,9.1%,2.7%
O=C(CCC(=O)N1CCN(c2cccc(Cl)c2)CC1)c1cccs1,1.1%,?,-10.1%,12.9%,-1.8%,?,?
O=C(NCCN1CCOCC1)C1(C(F)(F)F)C/C(=C\CCO)CCCO1 (stereo unspecified),.,.,.,.,1.2%,.,.
Oc1cc2c(cc1C(c1ccc(Cl)c(Cl)c1)N1CCCC1)OCO2 (stereo unspecified),3.3%,21.3µM*,6.5%,-5.3%,?,?,?
SMILES,BCR signal inh,Tb PFK inh-1,Tb PGK inh,ERG Ets-DNA blk,Pin1 inh,TbPFK ATP,Tb PFK inh-2
Oc1ccc(-c2cn3c(n2)SCC3)cc1O,-7.0%,?,?,-8.1%,-0.8%,2.39µM*,4.78µM*
O=C(Cc1cccc(C(F)(F)F)c1)Nc1cccc(S(=O)(=O)N2CCCC2)c1,-13.8%,-8.3%,-4.6%,1.2%,8.1%,.,.
COc1ccccc1OCCNC(=O)c1ccccc1C,-5.3%,-2.6%,.,6.8%,-1.5%,.,.
O=S(=O)(c1ccc2ncsc2c1)N1CCN(c2nc(-c3cccs3)nc3ccccc23)CC1,.,.,.,.,-2.7%,.,.
CCCN1CNc2c(c(=O)[nH]c(=S)n2CCc2ccccc2Cl)C1,.,.,.,.,-8.1%,.,.
O=C(CN1C(=O)COc2ccc(S(=O)(=O)NC3CCCC3)cc21)Nc1ccc(Cl)cc1,.,.,3.5%,2.2%,-3.0%,.,.
O=C1CCc2cc(S(=O)(=O)Nc3ccncc3)ccc2N1,.,.,.,.,1.8%,.,.
COc1ccccc1NS(=O)(=O)c1cccc(-n2c(O)c(C=Nc3ccccc3C(=O)O)c3ccccc3c2=O)c1,?,?,-8.9%,-0.3%,.,-29.2%,?
Cc1cc(Br)ccc1N=C1NC(=O)CS1,-8.5%,?,i,-7.6%,0.4%,?,-23.3%
CCN(CC)c1ccc(/C=N/OCC(=O)Nc2cccc(C)c2)cc1,-3.2%,0.0%,2.9%,-6.2%,?,.,.
COc1ccc(CN2CN(c3ccc(Cl)cc3)C(=O)N(n3cnnc3)C2)cc1,-23.9%,-28.6%,-3.5%,1.4%,-8.2%,.,.
Cc1nc2ccc(NC3=NCCCCC3)cc2s1,1.7%,10.7µM*,10.4%,-3.3%,6.1%,8.49µM*,6.75µM*
O=C(O)c1ccc(Cl)c(S(=O)(=O)Nc2cccc(C(=O)Nc3cccc(C(F)(F)F)c3)c2)c1,2.8%,?,-3.0%,-1.5%,-12.9%,?,?
Cc1c(Nc2cc(Cl)c3nonc3c2[N+](=O)[O-])c(=O)n(-c2ccccc2)n1C,?,?,1.0%,-5.1%,3.4%,?,?
O=C(NNc1nc2ccccc2s1)Nc1ccc(F)cc1,?,?,1.6%,-5.5%,-3.4%,.,.
O=C(CNC(=O)c1ccccc1)OCC(=O)c1cccc2ccccc12,.,.,.,.,5.0%,.,.
Cc1ccc(NC(=O)C2=C(c3ccccc3)S(=O)(=O)CCS2(=O)=O)cc1,?,?,-7.5%,-9.8%,-13.8%,-25.2%,?
O=C(O)CC1S/C(=N/N=C/C=C/c2ccccc2[N+](=O)[O-])NC1=O (stereo unspecified),2.3%,?,-8.5%,-17.6%,-3.5%,-33.1%,?
